Results on 35 compounds are retold here after PubChem BioAssay (NCATS).

Records with an inconclusive call do not appear. Entries that show only a call come without a potency. Calls of active or inactive are those of the source. Calls come from the whole dose curve; as a rule, active = well fitted curve in the direction sought with a large enough effect; inconclusive = small, poorly fitted or top-dose-only effect, or another doubt; inactive = no such curve, though single readings can be large; an effect the other way counts as inactive or inconclusive.

Assay [1] relates to Zika virus NS2B-NS3 protease. Nature of the assay: Primary screen GU AMC qHTS for Zika virus inhibitors (AID 1347154). Note: nearly all actives have a fitted effect of over 70% in size. The method, boiled down:
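Fluorogenic AMC-substrate cleavage by noncovalent NS2B-NS3 protease complex (25 nM, pH 8.0 Tris buffer with Tween 20) followed for 15 minutes at room temperature (~20% conversion). Percent inhibition from ex340/em450 signal change, fitted by 4-parameter Hill equation.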

Assay [2] relates to Zika virus NS2B-NS3 protease (unlinked complex). Nature of the assay: Primary screen GU Rhodamine qHTS for Zika virus inhibitors: Unlinked NS2B-NS3 protease assay (AID 1347159). Note: nearly all actives have a fitted effect of over 60% in size. The method, boiled down:
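Noncovalent NS2B hydrophilic domain/NS3 protease complex (25 nM final) in 10 mM Tris-HCl pH 8.0, 0.01% Tween 20, preincubated 15 min with compounds (up to 114 microM), then 1.5 microM Rhodamine110 substrate. Fluorescence change over 15 min fitted to 4-parameter Hill.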

In assay [3] the test system is Zika virus NS2B-NS3 protease (linked construct). The assay can be described thus: Primary screen NINDS Rhodamine qHTS for Zika virus inhibitors (AID 1347160). Note: nearly all actives have a fitted effect of over 55% in size. The conditions noted are these: outcome: dose series up to 57.1 µM. The method, boiled down: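 Purified NS2B-NS3 protease with the NS2B hydrophilic domain joined by a flexible linker (25 nM) in 10 mM Tris-HCl pH 8.0, 0.01% Tween 20, preincubated 15 min at RT with compound; Rhodamine110 peptide substrate 1.5 µM; fluorescence change over 15 min; 4-parameter Hill fit.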

Assay [4] addresses Lysine-specific demethylase 5B (Homo sapiens) (UniProt Q9UGL1). The assay can be described thus: Optimization screen for KDM5B Histone Demethylases FDH coupled qHTS against the LOPAC library (AID 1347166). The method, boiled down: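 KDM5BDeltaAP (200nM final) preincubated 10 min with compound, then 12.5uM H3K4Me3, 25uM a-ketoglutarate, ascorbate, Fe(II), NAD+ and FDH added; 50mM HEPES pH 7.5, 0.01% Tween-20. NADH fluorescence (340/450 nm) change over 30 min, room temperature.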

In assay [5] the test system is Zika virus NS2B-NS3 protease (linked). The assay can be described thus: 384 well plate NINDS AMC confirmatory qHTS for Zika virus inhibitors (AID 1347163).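 Note: linked protease at 5 30 or 60 nM final depending on run; fluorescence of AMC released from Ac-VKTGKR-AMC peptide cleaved by the protease; top concentration of the series differs between compounds; nearly all actives have a fitted effect of over 50% in size.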 The method, boiled down:
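Linked NS2B-NS3 protease (final 5 nM, 30 nM or 60 nM) was preincubated with compounds (final up to 1 mM) for ~15 minutes. Ac-VKTGKR-AMC substrate (final 30 microM) then reacted for 25 minutes at room temperature in the dark. Fluorescence (ex 355/em 460 nm) was normalized to no-enzyme and no-inhibitor controls.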

For assay [6], the system named is Zika virus NS2B-NS3 protease (linked construct). Nature of the assay: 384 well plate NINDS Rhodamine confirmatory qHTS for Zika virus inhibitors (AID 1347164).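 Note: fluorescence from protease cleavage of Ac-LKRR-rhodamine 110 substrate; nearly all actives have a fitted effect of over 65% in size.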 Note: potency is the fitted concentration of half-maximal effect. The method, boiled down: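 Enzyme (final 5/30/60 nM) + cpd (DMSO), ~15 min; add Ac-LKRR-Rd 10 microM final; 25 min RT, dark; FI ex 485/em 538; normalized to no-enzyme, no-inhibitor ctrls; aprotinin intraplate ctrl.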

The nature of assay [7]: Vero cells viability qHTS for Zika virus inhibitors (AID 1347167). Note: potency is the fitted concentration of half-maximal effect. A digest of the protocol: (§1)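 Compounds were tested in concentration series on cells grown in DMEM containing 4% FBS. After 24 to 48 hours, cellular ATP was measured by luminescence with CellTiter Glo.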
A short description of assay [8]: HepG2 cells viability qHTS for Zika virus inhibitors (AID 1347168). Note: potency is the fitted concentration of half-maximal effect. The method, boiled down:
as §1

A short description of assay [9]: Tertiary RLuc qRT-PCR qHTS assay for Zika virus inhibitors (AID 1347169). Note: nearly all actives have a fitted effect of over 55% in size. Note: potency is the fitted concentration of half-maximal effect. A digest of the protocol: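 Vero, 1,000 cells/well, o/n 37 C; cpd pinned in DMSO; ZIKV-RLuc Cambodian, MOI 1-2, 48-72 h 37 C; live-cell RLuc substrate, lum read at 1-1.5 h.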
Assay [10] in a line: ZIKV-mCherry secondary qHTS for Zika virus inhibitors (AID 1347158). Note: top concentration of the series differs between compounds. The method, boiled down: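 Vero cells (5,000/well) were given compound, then infected with ZIKV-mCherry at MOI 1 for 48–72 h at 37 °C. After PFA fixation and Hoechst staining, imaging gave percent mCherry-positive cells. The positivity threshold was RFU above 450, 3 SD over negative controls.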
Assay [11] is described as follows: Confirmatory screen GU Rhodamine qHTS for Zika virus inhibitors qHTS (AID 1347157). Note: potency is the fitted concentration of half-maximal effect; nearly all actives have a fitted effect of over 70% in size. As to conditions: purified enzyme assay, Rhodamine110 substrate fluorescence, 15 min. The method, boiled down: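 In dose–response format, inhibition of unlinked protease (25 nM) was measured with 1.5 microM bis-peptide Rhodamine110 substrate. Aprotinin served as the intraplate control.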

The nature of assay [12]: Confirmatory screen NINDS Rhodamine qHTS for Zika virus inhibitors (AID 1347161). Note: potency is the fitted concentration of half-maximal effect; nearly all actives have a fitted effect of over 60% in size. The method, boiled down: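 Aprotinin served as in-plate control. Conditions: 25 nM linked NS2B-NS3, pH 8.0 Tris buffer, titrated compounds, 15 min preincubation and 15 min reaction with 1.5 microM Rhod110 substrate at room temperature.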
A short description of assay [13]: OV-KATE Cancer Cell Toxicity qHTS against the NCATS CANVASS Library (AID 1347345). The method, boiled down: (§2)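 Bortezomib titration and single-dose wells served as plate controls. Test compounds, 11 points, acted on 1000 cells/well for 72 h at 37 degrees C; CellTiter-Glo luminescence quantified remaining viable cells.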
Assay [14] can be described thus: HPAF-II Cancer Cell Toxicity qHTS against the NCATS CANVASS Library (AID 1347346). Note: nearly all actives have a fitted effect of over 55% in size. The method, boiled down:
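HPAF-II cells at 1000 cells/well were treated with an 11-point concentration series for 72 hours at 37 degrees C. Viability read by CellTiter-Glo luminescence.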

A short description of assay [15]: UWB1.289 Cancer Cell Toxicity qHTS against the NCATS CANVASS Library (AID 1347347). Note: nearly all actives have a fitted effect of over 60% in size. The method, boiled down: as §2
Assay [16] can be described thus: OV-SAHO Cancer Cell Toxicity qHTS against the NCATS CANVASS Library (AID 1347348). Note: nearly all actives have a fitted effect of over 55% in size. The method, boiled down:
as §2

Assay [17] is described as follows: Panc-1005 Cancer Cell Toxicity qHTS against the NCATS CANVASS Library (AID 1347349). Note: nearly all actives have a fitted effect of over 60% in size. The method, boiled down:
as §2

Assay [18] can be described thus: SW1088 Cancer Cell Toxicity qHTS against the NCATS CANVASS Library (AID 1347350). Note: nearly all actives have a fitted effect of over 75% in size. As to conditions: SW1088 viability, CellTiter-Glo luminescence, 72 h; at 38.3 µM (top of the series). The method, boiled down:
as §2

Sequence of Lysine-specific demethylase 5B (Homo sapiens) (Q9UGL1 whole entry, looked up): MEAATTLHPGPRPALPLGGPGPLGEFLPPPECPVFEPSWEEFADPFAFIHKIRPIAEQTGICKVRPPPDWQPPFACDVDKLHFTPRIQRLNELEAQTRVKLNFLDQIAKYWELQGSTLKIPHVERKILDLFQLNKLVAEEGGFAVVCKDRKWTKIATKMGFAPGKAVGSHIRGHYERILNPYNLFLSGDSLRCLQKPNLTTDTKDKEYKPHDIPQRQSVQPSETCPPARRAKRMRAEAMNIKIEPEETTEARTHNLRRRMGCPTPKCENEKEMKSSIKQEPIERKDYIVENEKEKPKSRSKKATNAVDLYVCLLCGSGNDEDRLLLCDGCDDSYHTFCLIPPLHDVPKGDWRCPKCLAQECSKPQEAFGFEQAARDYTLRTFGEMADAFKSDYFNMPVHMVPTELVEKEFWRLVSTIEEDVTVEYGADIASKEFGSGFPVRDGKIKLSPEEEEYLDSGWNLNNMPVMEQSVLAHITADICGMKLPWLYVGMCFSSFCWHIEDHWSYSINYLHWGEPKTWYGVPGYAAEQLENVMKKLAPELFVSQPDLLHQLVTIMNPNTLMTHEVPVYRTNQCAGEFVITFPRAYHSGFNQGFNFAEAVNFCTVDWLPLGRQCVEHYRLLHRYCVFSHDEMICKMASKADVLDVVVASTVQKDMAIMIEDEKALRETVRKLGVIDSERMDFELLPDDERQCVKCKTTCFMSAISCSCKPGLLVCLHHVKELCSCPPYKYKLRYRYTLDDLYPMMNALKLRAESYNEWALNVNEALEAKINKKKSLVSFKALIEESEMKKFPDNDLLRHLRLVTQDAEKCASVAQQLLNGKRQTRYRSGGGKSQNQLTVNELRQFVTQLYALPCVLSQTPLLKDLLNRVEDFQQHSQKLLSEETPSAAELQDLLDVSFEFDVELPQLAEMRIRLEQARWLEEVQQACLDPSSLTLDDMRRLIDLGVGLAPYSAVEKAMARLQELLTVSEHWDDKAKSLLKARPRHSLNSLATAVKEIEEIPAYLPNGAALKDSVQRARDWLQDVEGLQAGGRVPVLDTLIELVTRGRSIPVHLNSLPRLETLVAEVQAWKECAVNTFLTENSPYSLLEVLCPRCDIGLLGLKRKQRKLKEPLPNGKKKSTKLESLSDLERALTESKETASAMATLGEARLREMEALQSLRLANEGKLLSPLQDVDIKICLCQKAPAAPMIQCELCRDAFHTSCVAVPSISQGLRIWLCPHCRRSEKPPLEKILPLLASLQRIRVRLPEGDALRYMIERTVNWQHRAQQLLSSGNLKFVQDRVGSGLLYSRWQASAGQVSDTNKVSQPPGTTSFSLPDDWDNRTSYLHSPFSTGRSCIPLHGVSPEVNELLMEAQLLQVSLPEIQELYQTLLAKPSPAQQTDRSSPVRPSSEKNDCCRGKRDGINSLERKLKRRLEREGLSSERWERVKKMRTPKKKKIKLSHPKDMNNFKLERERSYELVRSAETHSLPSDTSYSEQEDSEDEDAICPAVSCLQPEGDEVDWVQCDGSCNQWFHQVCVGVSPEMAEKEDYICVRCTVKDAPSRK

`CCCCS(=O)(=O)N[C@@H](Cc1ccc(OCCCCC2CCNCC2)cc1)C(=O)O`: in assay [1], the Potency result is “inactive”. The outcome in [2] and in [3] was inactive.
As to `O=c1[nH]c(=O)n([C@H]2CCCO2)cc1F`, the Potency result in assay [1] was “inactive”. In addition, the outcome in [2] and in assay [3] was inactive.
As to `Cc1nc2n(c(=O)c1CCN1CCC(c3noc4cc(F)ccc34)CC1)CCC[C@H]2O`, in assay [1], the Potency entry was “inactive”. In addition, the outcome in assay [2] and in assay [3] was inactive.
As for `COc1cccc(OC)c1C(=O)N[C@@H]1C(=O)N2[C@@H]1SC(C)(C)[C@@H]2C(=O)O`, in [1], the Potency entry is “inactive”. For the same compound, the outcome in [3] was inactive.
In the case of `CC(C)COC(=O)OCN1C(=O)CN(CCN2CC(=O)N(COC(=O)OCC(C)C)C(=O)C2)CC1=O`, in [4], the outcome was inactive.
In the case of `O=C(O)c1cc2cc(Cc3cccnc3)ccc2o1`, the outcome in assay [4] was inactive.
Take `CNCCC(Oc1ccccc1C)c1ccccc1` (stereo not given): the outcome in assay [4] was inactive.
`C[C@@H]1C(=O)NC2=Nc3cccc(Cl)c3CN21`: the result in assay [4] was inactive.
Turning to `C[C@]12CC[C@@H]3c4ccc(O)cc4CC[C@H]3[C@@H]1CC[C@@H]2O`, in [1], the Potency result was “inactive”. In addition, the compound was classed as inactive in assay [4].
For `COC(=O)CCc1ccc(OCC(O)CNC(C)C)cc1` (stereo not given), the Potency entry in assay [1] is “inactive”. Also, the result in [2] and in [3] was inactive.
As for `C#C[C@]1(OC(C)=O)CC[C@H]2[C@@H]3CCC4=C[C@@H](OC(C)=O)CC[C@@H]4[C@H]3CC[C@@]21C`, the Potency entry in [1] is “inactive”. Moreover, the result in assay [2] and in [3] was inactive.
As to `COc1cc2c(cc1O)CC[C@@H]1[C@@H]2CC[C@]2(C)[C@@H](O)CC[C@@H]12`, the outcome in [4] was inactive.
Regarding `CN(C)CCCOc1nn(Cc2ccccc2)c2ccccc12`, in assay [1], the Potency result was “inactive”. Further, the outcome in [2] and in [3] was inactive.
For the compound `CN1C2CCC1CC(OC(=O)c1c[nH]c3ccccc13)C2` (stereo not given), the result in [4] was inactive.
For the compound `CCCn1c(=O)[nH]c(=O)c2[nH]cnc21`, in assay [4], the compound was called inactive.
`COc1c(C)c2c(c(O)c1C/C=C(\C)CCC(=O)O)C(=O)OC2`: the Potency entry in [1], in assay [6], in [7] and in assay [8] was “inactive” throughout. Moreover, the compound was classed as inactive in assay [5]. Besides, the Potency in assay [9] was 0.739 µM (active).
As to `Nc1ccn([C@@H]2O[C@H](CO)[C@@H](O)C2(F)F)c(=O)n1`, the Potency entry in assay [1], in assay [7] and in assay [8] was “inactive” each time. Besides, the result in [2] and in assay [3] was inactive. In addition, in assay [9], the Potency was 0.0302 µM (active).
Regarding `CCCCC(CC)CN=C(N)NC(N)=NCCCCCCN=C(N)NC(N)=NCC(CC)CCCC` (stereo not given), the Potency entry in [10] was “inactive”. The Potency was 39.8 µM (active) in assay [6], 29.4 µM (active) in [7], 13.1 µM (active) in assay [8] and 3.7 µM (active) in [9].
Turning to `N[C@H](CO)C(=O)O`, the Potency entry in assay [1] is “inactive”. Moreover, in assay [4], the outcome was inactive.
Turning to `Nc1cc(Cl)c(NC2=NCCN2)c(Cl)c1`, the outcome in [4] was inactive.
Turning to `Oc1c(Cl)cc(Cl)cc1Sc1cc(Cl)cc(Cl)c1O`, the Potency in assay [11] is 22.4 µM (active); in assay [12], 7.08 µM (active); in [6] it was 200 µM (active). The result in assay [5] was inactive. Besides, in assay [9], the Potency entry was “inactive”.
For `O=C(OCCOCCO)c1ccccc1Nc1cccc(C(F)(F)F)c1`, the Potency entry in assay [1] is “inactive”. Moreover, the call in [2] and in [3] was inactive.
For the compound `COc1ccc(CN2CCN(C(c3ccc(F)cc3)c3ccc(F)cc3)CC2)c(OC)c1OC`, the Potency entry in assay [1] was “inactive”. The call in assay [2] and in assay [3] was inactive.
For the compound `COC(=O)[C@H]1[C@H]2C[C@H]3c4[nH]c5ccccc5c4CCN3C[C@H]2CC[C@@H]1O`, the result in assay [4] was inactive.
In the case of `CC1(C)CCC(NC(=O)[C@@H](N)CCC(=O)O)CC1`, the call in assay [4] was inactive.
`O=C1CCC(c2ccc(-n3ccnc3)cc2)=NN1`: the compound was called inactive in assay [4].
With `CN1CCC[C@@H]1c1cccnc1`, the Potency result in assay [1] was “inactive”. For the same compound, the compound was classed as inactive in assay [3], in assay [13], in [14], in assay [15], in assay [16] and in assay [17]. Further, the result in assay [18] was inactive.
In the case of `CC(=O)O[C@H]1C[C@@H]2CC[C@@H]3[C@H](CC[C@@]4(C)[C@H]3C[C@H]([N+]3(C)CCCCC3)[C@@H]4OC(C)=O)[C@@]2(C)C[C@@H]1[N+]1(C)CCCCC1`, the compound was called inactive in assay [4].
In the case of `NC(=NCCCCCCN=C(N)/N=C(\N)Nc1ccc(Cl)cc1)/N=C(\N)Nc1ccc(Cl)cc1`, the compound was classed as inactive in assay [2] and in [3].
For `CCCC1O[C@@H]2C[C@H]3[C@@H]4CCC5=CC(=O)C=C[C@]5(C)[C@H]4[C@@H](O)C[C@]3(C)[C@]2(C(=O)CO)O1` (stereo not given in full), the compound was called inactive in assay [4].
Turning to `CNCCC=C1c2ccccc2CCc2ccccc21`, the compound was classed as inactive in assay [4].
Take `CC(=O)O[C@]1(C(C)=O)CC[C@H]2[C@@H]3C[C@H](C)C4=CC(=O)CC[C@]4(C)[C@H]3CC[C@@]21C`: the Potency entry in assay [1] is “inactive”. Besides, the compound was called inactive in assay [2] and in assay [3].
In the case of `CN1[C@@H]2CC[C@H]1CC(OC(=O)c1c[nH]c3ccccc13)C2` (stereo not given in full), the Potency entry in assay [1] is “inactive”. The compound was called inactive in assay [2] and in [3].
`CC(CCc1ccccc1)NCC(O)c1ccc(O)c(C(N)=O)c1` (stereo not given): the outcome in assay [2] and in assay [3] was inactive.
In the case of `CC[C@H](C)C(=O)O[C@H]1CCC=C2C=C[C@H](C)[C@H](CC[C@@H]3C[C@@H](O)CC(=O)O3)[C@H]21`, the result in [4] was inactive.
